# Screening results (PubChem BioAssay)
# PAFAH1B3 inh = blocks human PAF acetylhydrolase 1B catalytic subunit 3; AID 492972; 0.28% of 340,000 active; recombinant PAFAH1B3, FP-rhodamine probe, fluorescence polarization; Q15102; inhibition, % at 3.39 µM;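 active = inhibition above the screen-wide average of all tested compounds plus 3 SD, cut at about 25% in these data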;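 note: 0% = enzyme with DMSO only and 100% = wells lacking PAFAH1B3 protein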
# Target sequence (Q15102 whole entry, looked up): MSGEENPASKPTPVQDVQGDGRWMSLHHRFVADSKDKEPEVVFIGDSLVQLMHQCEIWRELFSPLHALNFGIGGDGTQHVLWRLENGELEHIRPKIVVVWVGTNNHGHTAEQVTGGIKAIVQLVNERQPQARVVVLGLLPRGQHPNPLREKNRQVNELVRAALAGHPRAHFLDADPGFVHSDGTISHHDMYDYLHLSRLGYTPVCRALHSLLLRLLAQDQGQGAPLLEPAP
# PME-1 inh = blocks human protein phosphatase methylesterase 1; Q9Y570; recombinant PME-1, FP-Rh probe fluorescence polarization; inhibition, % at 5.9 µM; 0.53% of 320,000 active; AID 2130;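 active = inhibition above the campaign mean of all compounds plus 3 SD, cut at about 26% in these data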;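 note: competitive labeling of PME-1 active site by serine hydrolase directed probe; 0% = PME-1 with DMSO and 100% = wells lacking PME-1 enzyme; inhibitors block probe labeling so polarization falls and inhibition rises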
# PAFAH2 FP inh = PAFAH2 (human) inhibition; 0.99% of 340,000 active; recombinant PAFAH2, FP-rhodamine activity probe, fluorescence polarization; inhibition, % at 3.39 µM; Q99487;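 active = inhibition above the mean over all tested compounds plus 3 SD, cut at about 30% in these data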;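 note: inhibitors block probe labeling of enzyme so polarization drops; 0% = enzyme with DMSO and 100% = wells lacking PAFAH2 protein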
# pPAFAH inh = inhibitors of human plasma PAF acetylhydrolase (pPAFAH) | Q13093 | recombinant pPAFAH, FP-rhodamine probe fluorescence polarization | inhibition, % at 3.39 µM | 1.5% of 330,000 active;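 active = inhibition above the mean inhibition across the screen plus 3 SD, cut at about 25% in these data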;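 note: inhibitors block binding of the rhodamine activity-based probe so polarization drops; 0% = enzyme with DMSO and 100% = wells lacking pPAFAH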
# Fam108B inh = blocks mouse Fam108B hydrolase in RBBP9 counter-screen; recombinant Fam108B, FP-Rh probe fluorescence polarization; inhibition, % at 9.51 µM; 0.33% of 300,000 active;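 active = inhibition above the screen mean inhibition plus 3 SD, computed separately per campaign, cut at about 18% in these data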;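 note: inhibitors lower polarization as less probe binds the enzyme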
# PAFAH1B2 FP inh = blocks human PAF acetylhydrolase 1b catalytic subunit 2; P68402; recombinant PAFAH1B2, FP-rhodamine activity probe, fluorescence polarization; inhibition, % at 3.39 µM; 1.2% of 340,000 active; AID 492953;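 active = inhibition above the mean of all tested compounds plus 3 SD, cut at about 24% in these data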;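 note: 0% = enzyme with DMSO and 100% = wells lacking PAFAH1B2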
# Target sequence (P68402 whole entry, looked up): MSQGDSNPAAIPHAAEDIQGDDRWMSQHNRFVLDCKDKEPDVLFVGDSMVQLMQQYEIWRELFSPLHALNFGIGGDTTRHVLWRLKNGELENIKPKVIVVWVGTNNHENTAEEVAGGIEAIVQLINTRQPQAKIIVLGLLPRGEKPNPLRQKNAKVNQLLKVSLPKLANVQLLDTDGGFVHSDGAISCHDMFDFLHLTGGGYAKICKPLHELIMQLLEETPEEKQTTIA
# Starred values were filed as active, the others as inactive; . = no result shown. An excerpt weighted towards active compounds, which were near 2.8% of everything screened.
SMILES,PAFAH1B3 inh,PME-1 inh,PAFAH2 FP inh,pPAFAH inh,Fam108B inh,PAFAH1B2 FP inh
COc1ccc(CCNC(=O)c2nnc(Cc3ccc(Cl)cc3)o2)cc1OC,8,3,-6,28*,4,-8
CC(C)n1c(=S)[nH]c2scc(-c3cccs3)c2c1=O,1,-2,11,33*,14,-3
COc1ccc(CNC(=O)COC(=O)CCC2CCCCC2)cc1,6,3,10,31*,2,3
COc1cc(OC)cc(C(=O)NCCCCc2ccccc2)c1,4,4,10,0,0,4
O=C(CSc1nnc(NC(=O)C2CC2)s1)Nc1ccccc1Cl,5,3,-1,4,1,4
COc1cccc(-c2nc(SCC(=O)Nc3nc(-c4ccccc4)c(C)s3)[nH]c(=O)c2C#N)c1,-7,-22,-11,-3,-17,16
CCOC(=O)c1cc(-c2c(Cl)cccc2Cl)no1,4,-2,-4,5,0,0
COc1cc(=O)n(C)c2ccccc12,6,-3,6,-3,-1,1
Cc1ccc(CNS(=O)(=O)c2cn(C)c(=O)n(C)c2=O)cc1,6,-6,-1,-3,0,15
CCNC(=S)NNC(=O)c1ccccn1,10,-3,-7,-2,3,7
CC(=O)NCCC(=O)Nc1cc(S(=O)(=O)N2CCOCC2)ccc1N1CCCC1,6,2,2,2,-2,6
Cc1ccc2c(CC(=O)NCc3ccc4c(c3)OCO4)coc2c1,-3,3,6,-3,0,15
Cn1nnnc1Sc1ncnc2scc(-c3ccsc3)c12,7,.,4,0,.,7
Cc1cc(NC(=O)CSCC(=O)Nc2cc(C(F)(F)F)ccc2N2CCOCC2)no1,1,9,-5,2,.,26*
O=C(CCSc1ccc(Cl)cc1)NN=C1CCCCCC1,3,1,1,3,1,25*
O=Cc1cccc(OC(=O)/C=C/c2ccco2)c1,9,-2,15,30*,-1,5
Cc1c(Cc2ccccc2)sc(/N=C/c2c(O)ccc3ccccc23)c1C(N)=O,-10,10,-37,32*,13,-21
NC(=S)n1[nH]c(-c2ccc([N+](=O)[O-])cc2)c(N=Nc2cccc([N+](=O)[O-])c2)c1=O,19,.,39*,.,.,27*
Cc1ccc(S(=O)(=O)NCCSCc2ccccc2)cc1,9,-3,-3,10,-5,17
O=c1[nH]c2c(s1)C(c1ccc(O)cc1)C1C3CCC(C3)C1S2 (configuration not stated),6,4,-2,10,6,27*
O=C(COC(=O)c1cccnc1Cl)NC1CCCc2ccccc21 (configuration not stated),8,.,27,2,.,14
Cc1cc(C)cc(NC(=O)CSc2nc(=O)n3cc(C)ccc3n2)c1,2,5,9,25*,-1,4
Cc1ccnc(NC(=O)c2cc(S(=O)(=O)NCc3ccccc3)ccc2C)c1,10,3,10,3,.,3
CC(=O)Nc1ccc(SCC(=O)Nc2ccccc2N2CCOCC2)cc1,11,.,-3,-2,.,8
O=C(NC1CCCCCC1)c1cc2n(n1)C(C(F)(F)F)CC(c1ccco1)N2 (configuration not stated),3,-2,6,34*,-3,5
SMILES,PAFAH1B3 inh,PME-1 inh,PAFAH2 FP inh,pPAFAH inh,Fam108B inh,PAFAH1B2 FP inh
O=S(=O)(Oc1ccccc1N1CCCCC1)c1ccccc1,5,-4,7,-6,4,31*
COC(CN1C(=O)C(=O)/C(=C(/O)c2ccccc2)C1c1ccccn1)OC (configuration not stated),4,2,8,-2,1,4
Cc1ccc(S(=O)(=O)Nc2ccc3c(c2)nc2n3CCN(Cc3ccccc3)C2)cc1,4,0,-23,6,-3,11
CCCOc1ccc(C(CC(=O)O)NC(=O)C(c2ccccc2)c2ccccc2)cc1 (configuration not stated),4,1,1,2,.,26*
Cc1cc(C)n(-c2ccc(C(=O)OCC(=O)Nc3ccc(Cl)c(S(=O)(=O)N(C)C)c3)cc2)n1,2,-3,73*,25*,-5,-1
Cc1noc(C)c1C(=O)N(C)CC(=O)Nc1ccc(F)c(F)c1F,1,-5,5,2,2,0
Cc1csc(NC(=O)c2ccco2)c1C(=O)c1ccccc1,8,-1,-7,26*,3,3
N/C(=N\OC(=O)c1ccccc1Cl)c1cccc([N+](=O)[O-])c1,2,-3,2,0,-3,6
COc1cccc(/C=C/C(=O)OCC(=O)NCc2ccco2)c1,-2,2,29,11,4,0
COc1ccc(/C=C/C(=O)OCC(=O)N2CCCC2)c(OC)c1,-2,1,16,5,.,1
COc1ccc(/C=C2\Sc3ccc(C(=O)N4CCN(Cc5ccccc5)CC4)cc3N(C)C2=O)cc1OC,5,42*,5,16,-2,3
Cc1ccc(OCCNS(=O)(=O)c2ccc(Cl)cc2)cc1,5,9,9,3,.,24*
CN(Cc1ccccc1)C(=O)c1cccc(NC(=O)Cc2ccc(NC(=O)C3CCCN(C(=O)C4CCC4)C3)cc2)c1 (configuration not stated),11,.,-4,.,.,7
CCNC(=S)NNC(=O)c1cc(-c2cccnc2)nc2ccccc12,11,-11,7,1,3,0
O=C(Nc1nc(-c2cccs2)cs1)c1ccc([N+](=O)[O-])o1,16,8,25,5,.,12
CN(C)C(=O)c1ccc(-c2nnc(NCc3ccccc3)c3ccccc23)cc1,4,37*,-3,4,-1,-3
